This note sets out measurements from PubChem BioAssay AID2205 (University of Pittsburgh Molecular Library Screening Center, 2009).

Out of some 200,000 compounds screened, about 1,600 (0.8%) were called active. The sample holds actives, similar compounds and a random draw of the others, so the mix is not that of the screen.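 The calls were made as follows: active = plate Z-score above 3 for both tubulin-high and condensed-nucleus cell shares, with cell loss under 80%, at 10 µM; inactive = the rest, inconclusive results apart.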

This test is described as follows: tubulin staining increase by stabilizing compounds – imaging, high-content imaging, primary screen (AID 2205).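 As to % tubulin-high responders: anti alpha tubulin signal scored within the nucleus-defined area of each cell.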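 As to toxicity: 0% = mean cell density of plate MIN control wells and 100% = no cells.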 The conditions noted are these: HeLa tubulin immunostaining HCS, 24 h, at 10 µM; % Hoechst-high responders: measured here: nuclear condensation Hoechst responders, stronger effect = higher value, share of cells brighter than vehicle mean+2SD; % tubulin-high responders: stronger effect = higher value, share of cells brighter than vehicle mean+2SD; toxicity: measured here: cytotoxicity by cell density.
In the case of `Cc1noc(C)c1S(=O)(=O)Nc1ccc(C(=O)N2CCN(c3ccc(F)cc3)CC2)cc1`, the % Hoechst-high responders is 2.09%, the % tubulin-high responders is 1.32% (inactive) and the toxicity came out at 5.68%.
Consider `CCOc1ccc2c(c1)C(c1ccc(C)cc1)=NNC(c1ccc(C)cc1)=N2`, for which the % Hoechst-high responders stood at 14.4%, the % tubulin-high responders was 37.8% (active) and the toxicity came out at 35.7%.
`O=C(CCn1ccc([N+](=O)[O-])n1)Nc1nccs1`: the % Hoechst-high responders is 2.43%, the % tubulin-high responders is 6.18% (inactive) and the toxicity was 8.86%.
Taken in the same sequence, the figures for `COc1cc(/C=C(\C#N)c2nc3c(s2)CC(C)CC3)ccc1O` (stereo not drawn) were 2.11%, 1.86% (inactive) and 0.488%.
As for `C=C(C)COc1ccc(-c2n[nH]c(C)c2-c2ccccc2OC)c(O)c1`, the % Hoechst-high responders came out at 4.86%, the % tubulin-high responders was 6.2% (inactive) and the toxicity is 5.28%.
For the compound `CCOC(=O)CC(NC(=O)C1c2ccccc2Oc2ccccc21)c1ccc(C)cc1` (stereo not drawn), the % Hoechst-high responders was found to be 1.91%, the % tubulin-high responders is 1.78% (inactive) and the toxicity stood at 3.3%.
The matching figures for `O=C(Nc1cccc(F)c1)c1ccc(S(=O)(=O)N2CCCC2)cc1`: 3.36%, 4.55% (inactive) and 7.13%.
Taken in the same sequence, the figures for `CCCn1c(SCC(=O)Nc2ccc(C)c(S(=O)(=O)N3CCOCC3)c2)n[nH]c1=O` were 2.38%, 5.82% (inactive) and 5.63%.
The matching figures for `O=C(CSc1ccccn1)Nc1nc2c(ccc3ccccc32)s1`: 1.64%, 2.26% (inactive) and 7.1%.
Turning to `COc1ccc(C(=O)n2nc(-c3ccc(Cl)cc3)nc2N)cc1OC`, the % Hoechst-high responders amounted to 2.89%, the % tubulin-high responders is 4.28% (inactive) and the toxicity was 4.28%.
Turning to `Cc1c(/C=N\NC(=O)c2cc3ccccc3o2)c2ccccc2n1C`, the % Hoechst-high responders came to 21.2%, the % tubulin-high responders is 38.7% (active) and the toxicity stood at 75.1%.
Taken in the same sequence, the figures for `COc1cc2c(cc1OC)C(c1ccc(C)o1)CC(=O)N2` (stereo not drawn) were 2.57%, 2.94% (inactive) and 5.58%.
For `COc1ccc(C(=O)CSc2nnc(COc3ccccc3)n2Cc2ccco2)cc1`, the % Hoechst-high responders is 8.33%, the % tubulin-high responders is 11.9% (inactive) and the toxicity turned out to be 4.55%.
The matching figures for `COc1cccc(-n2c(SCC(=O)NC3CCCCC3)nc3n[nH]c(C)c3c2=N)c1`: 11.3%, 18.4% (active) and 62.6%.
Regarding `COC(=O)C1=C(C)OC(N)=C(C#N)C1c1cc(OC)ccc1OC` (stereo not drawn), the % Hoechst-high responders was 4.1%, the % tubulin-high responders was 4.68% (inactive) and the toxicity is 10.9%.
The matching figures for `S=C(NCc1ccc2c(c1)OCO2)NCc1ccco1`: 2%, 2.06% (inactive) and 3.56%.
With `Cn1c2ccccc2c(=O)c2c(=O)n(Cc3ccco3)c(COc3ccccc3)nc21`, the % Hoechst-high responders was 17%, the % tubulin-high responders is 15.2% (active) and the toxicity came to 19.6%.
For the compound `Cc1cc(-c2csc(N)n2)c(C)n1-c1ccccc1`, the % Hoechst-high responders came to 2.12%, the % tubulin-high responders is 6.37% (inactive) and the toxicity came to 3.22%.
In the case of `CCN(CC)c1ccc(NC(=O)c2ccc(Cl)nc2)cc1`, the % Hoechst-high responders is 27%, the % tubulin-high responders is 43% (active) and the toxicity worked out at 38.6%.
With `Cc1cc(NC(=O)CSc2nc(C(C)C)nc3sc4c(c23)CCC(C)C4)no1` (stereo not drawn), the % Hoechst-high responders was 2.02%, the % tubulin-high responders was 5.74% (inactive) and the toxicity was 9.29%.
The matching figures for `CC(=O)c1ccc(S(=O)(=O)Nc2ccc(C(=O)NCC(c3ccccc3)N(C)C)cc2)cc1` (stereo not drawn): 1.41%, 1.91% (inactive) and 3.99%.
As to `CCOc1ccc(NC(=O)CCC(=O)N/N=C/c2ccc([N+](=O)[O-])s2)cc1`, the % Hoechst-high responders is 1.9%, the % tubulin-high responders is 4.38% (inactive) and the toxicity is 12.5%.
`CCc1ccccc1NC(=S)N(CCN1CCCCCC1)Cc1ccco1`: the % Hoechst-high responders was determined as 2.22%, the % tubulin-high responders is 4.39% (inactive) and the toxicity was 2.58%.
The matching figures for `CCOC(=O)c1sc2nc(CSc3ccccc3)[nH]c(=O)c2c1C`: 28.5%, 17.6% (active) and 32.2%.
Taken in the same sequence, the figures for `Cc1ccc(COc2ccc(/C=N/NC(=O)CN3CCCCC3)cc2)cc1` were 2.2%, 1.76% (inactive) and 4.99%.
For `Cc1ccc(C(=O)OCC(=O)NCc2ccc3c(c2)OCO3)s1`, the % Hoechst-high responders amounted to 1.59%, the % tubulin-high responders was 1.75% (inactive) and the toxicity worked out at 6.77%.
The matching figures for `O=C(O)CCN(Cc1ccccc1)S(=O)(=O)c1c(Cl)cccc1Cl`: 1.31%, 2.16% (inactive) and 1.51%.
Taken in the same sequence, the figures for `CCC(=O)Nc1cccc(NC(=O)c2cccnc2)c1` were 1.83%, 4.1% (inactive) and 8.32%.
Taken in the same sequence, the figures for `Cc1csc(CN(C)C(=O)CC2C(=O)NCCN2CC(C)(C)C)n1` (stereo not drawn) were 2.16%, 2.8% (inactive) and 7.49%.
Regarding `O=c1ccc2cc(S(=O)(=O)N3CCN(c4ccccc4)CC3)ccc2o1`, the % Hoechst-high responders amounted to 1.39%, the % tubulin-high responders is 0.945% (inactive) and the toxicity was found to be 5.98%.
Taken in the same sequence, the figures for `COc1ccccc1C(c1nnnn1CC1CCCO1)N1CCN(c2ccccc2)CC1` (stereo not drawn) were 1.03%, 3.39% (inactive) and 0.528%.
With `O=C(Nc1ccn(Cc2ccc(F)cc2)n1)c1ccncc1`, the % Hoechst-high responders was 1.77%, the % tubulin-high responders was 2.77% (inactive) and the toxicity amounted to 3.59%.
Taken in the same sequence, the figures for `C=C(C)COc1ccc(-c2n[nH]c(C)c2-c2ccccc2)c(O)c1` were 2.28%, 3.77% (inactive) and 27.6%.
Taken in the same sequence, the figures for `N#CC1=C(N)Oc2c(sc3ccccc23)C1c1ccco1` (stereo not drawn) were 55.7%, 24.9% (active) and 32.3%.
With `COc1ccc(N2CCN(C(=O)CCSCc3ccccc3F)CC2)cc1`, the % Hoechst-high responders is 1.53%, the % tubulin-high responders is 3.62% (inactive) and the toxicity turned out to be 4.73%.
Turning to `C[n+]1ccccc1C1CCCC/C1=N\Nc1ccc([N+](=O)[O-])cc1[N+](=O)[O-]` (stereo not drawn), the % Hoechst-high responders worked out at 1.98%, the % tubulin-high responders was 5.56% (inactive) and the toxicity came out at 5.84%.
